High-throughput results as filed in PubChem.
Rows were chosen to be rich in hits. Some 12% of all compounds tested hit in one or more screens of this group.
BAZ2B block = inhibitors of human BAZ2B bromodomain; Q9UIF8; AlphaScreen BAZ2B-H3K14Ac peptide displacement; Potency, µM (doses to about 114 µM), for the others: at the top dose activity change, negative = inhibition, most hits filed as inhibitors; 4.4% of 360,000 active; also: % is scaled to controls: 0 for no effect and ±100 for the full control effect; nearly all actives have a fitted effect of over 60% in size
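AlphaScreen luminescence quantifies BAZ2B engagement of H3K14Ac peptide; the protein and biotinylated peptide are both at 50 nM final, buffer PBS pH 7.4 with 0.01% Tween-20, all steps at room temperature.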
HP1b binding inh = HP1-beta chromodomain-methylated histone interaction inhibition; 0.56% of 390,000 active; AlphaScreen HP1-beta / biotin-H3K9me3 peptide binding; Potency, µM (highest dose often 114 µM), without a hit: at the top dose activity change, negative = inhibition, actives largely listed as inhibitors; also: nearly all actives have a fitted effect of over 70% in size
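Compound inhibition of the preformed complex between 50 nM HP1-beta and 50 nM biotinylated H3K9me3 peptide was read by AlphaScreen. Buffer was PBS pH 7.4 with 0.01% Tween-20. Incubations ran 30 min at room temperature, with 10 ug/mL donor/acceptor beads.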
Sfp PPTase inh = blocks B. subtilis Sfp PPTase activity | Q9F4F7 | Biochemical Sfp PPTase activity, qHTS | Potency, µM, for the others: largest response in the series, negative = inhibition, actives largely listed as inhibitors | 3.5% of 310,000 active;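 also: the enzyme is Sfp with the accession as filed and its product quenches rhodamine fluorescence; 0% = enzyme reaction without inhibitor and -100% = no enzyme wells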
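After 15 min at room temperature with compound, 15 nM Sfp received 5 uM rhodamine-CoA plus 12.5 uM BHQ-2-ybbR (50 mM Hepes pH 7.6, 10 mM MgCl2). Rate came from the fluorescence difference over 30 min, ex 525/em 598 nm.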
G9a block = G9a (human) methyltransferase inhibition | 8.8% of 350,000 active | G9a H3K9 monomethylation, AlphaScreen, 2 h | Potency, µM (doses to about 102 µM), without a hit: at the top dose activity, negative = inhibition, hits mostly inhibitors | Q96KQ7; also: % is scaled to controls: 0 for no effect and ±100 for the full control effect; nearly all actives have a fitted effect of over 75% in size
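Quantitative HTS format: methyltransferase activity on a biotin-tagged H3K9 peptide is measured by AlphaScreen, using a rabbit anti-monomethyl-H3K9 antibody with streptavidin donor and anti-IgG acceptor beads. Final levels are 20 nM enzyme, 500 nM peptide, 20 uM SAM; 2 h RT.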
JMJD2A Tudor = JMJD2A Tudor domain (human) inhibition. 4.4% of 390,000 active. AlphaScreen JMJD2A-Tudor / H3K4me3 peptide binding. AID 504339. Potency, µM (titrated, usually from 114 µM), without a hit: top-dose activity change, negative = inhibition, most hits filed as inhibitors; also: % is scaled to controls: 0 for no effect and ±100 for the full control effect; nearly all actives have a fitted effect of over 50% in size
L3MBTL1 inh = L3MBTL1 (human) inhibition. 0.66% of 230,000 active. Potency, µM (doses to about 57.1 µM), for the others: at the highest dose activity, negative = inhibition, most hits filed as inhibitors. AID 485360. Q9Y468. AlphaScreen L3MBTL1–H3K9me1 peptide binding; also: % is scaled to controls: 0 for no effect and ±100 for the full control effect; nearly all actives have a fitted effect of over 60% in size
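L3MBTL1 (50 nM) pre-complexed 30 min with biotinylated H3(1-15)K9me1 peptide (75 nM), then compounds added for 30 min at room temperature; AlphaScreen streptavidin donor/nickel chelate acceptor beads (10 ug/mL final) read after 30 min dark incubation.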
An asterisk follows results filed as active; ? = inconclusive; nt = not tested or not shown; ! = a repeat was not active; [ ] = another dose, or the depositor's remark. Calls follow the shape of the dose curve; as a rule, active = well fitted curve in the direction sought with a large enough effect; inconclusive = small, poorly fitted or top-dose-only effect, or another doubt; inactive = no such curve, though single readings can be large; an effect the other way counts as inactive or inconclusive. Potency is read from the fitted curve at half-maximal effect.

SMILES	BAZ2B block	HP1b binding inh	Sfp PPTase inh	G9a block	JMJD2A Tudor	L3MBTL1 inh
Cc1onc(-c2ccccc2)c1C(=O)NNC(=S)NC(=O)c1ccc2c(c1)OCO2	-17.5%	-16.0%	19.2%	50.1µM*	-35.8%	10.0%
COc1cc(OC)cc(C(=O)NCc2ccc3c(c2)CCN3C(=O)c2ccccc2)c1	-4.6%	24.3%	nt	2.0%[59 µM]	-5.7%	nt
CC1=C(c2ccc(C)c(C)c2)S(=O)(=O)N=C1N1CCC(C(=O)N2CCC(C)CC2)CC1	0.0%	56.9%	nt	6.1%[59 µM]	-2.3%	nt
CCC(=O)Nc1ccc(N2CCCCC2)c(C(=O)Nc2ccccc2C)c1	?	21.2%	-5.8%	?	-31.6%	nt
COc1ccc(NC(=O)c2c(NC(=O)COc3ccccc3)sc3c2CCCCC3)cc1	12.8%	41.9%	nt	-26.0%[59 µM]	-9.3%	nt
Cc1c(CN(C)C(=O)c2cc(-c3ccccc3)nc3ccc(Br)cc23)cnn1C	0.5%[57.1 µM]	34.2%	nt	-1.9%[59 µM]	-8.2%	nt
CCc1ccc(-n2nc3cc(C)c(NC(=O)c4cccc5ccccc45)cc3n2)cc1	-17.1%	28.6%	nt	?	4.5%	nt
Cc1ccc(N2C(=O)C3C4C=CC(C4)C3C2=O)cc1C (stereo unspecified)	1.8%	13.4%	18.1%	2.5%	-0.7%	1.5%
Cc1cc(C(C#N)c2cccc(Cl)c2)n2ncnc2n1 (stereo unspecified)	?	-6.4%	11.0%	8.91µM*	?	-4.1%
CC1CN(S(=O)(=O)c2cccc(C(=O)OCC(=O)Nc3ccc4c(c3)OCO4)c2)CC(C)O1 (stereo unspecified)	-31.8%	-8.8%	5.2%	50.1µM*	-22.4%	-0.7%
CCN(c1ccc(NC(=O)COC(=O)C2CCN(c3ccc(C(F)(F)F)cn3)CC2)cc1)C(C)C	nt	?	nt	nt	10µM*	nt
C#CCOCCOCCOCCNc1nc(N2CCN(C(=O)CCCCCCCCCCNC(=O)[C@H](CO)n3cc(CCCCCN)nn3)CC2)nc(N2CCN(C(=O)CCCCCCCCCCNC(=O)[C@H](CCCN=C(N)N)n3cc(C[C@@H](C)CC)nn3)CC2)n1	50.1µM*	nt	nt	3.1%[2.33 µM]	nt	-2.3%
CC(=O)Nc1ccc(C)cc1	-5.0%	52.6%	nt	-0.2%[0.501 µM]	-12.4%	-0.5%
CCC(=Nc1ccccc1O)C1=C(O)CC(c2ccccc2)CC1=O (stereo unspecified)	-29.7%	6.4%	79.4µM*	-36.0%	-19.5%	-7.9%
Cc1cc(-c2ccc(C)c(S(=O)(=O)NCc3cccs3)c2)on1	5.1%	53.3%	nt	-5.3%[59 µM]	-6.2%	nt
CCc1ccccc1NC(=O)Cn1c(=O)n(Cc2ccco2)c(=O)c2ccccc21	-14.2%	20.6%	nt	?	-5.1%	nt
CC(Nc1ccc(F)cc1)=[N+](C)CCNS(=O)(=O)c1ccc(Cl)cc1	50.1µM*	?	-24.6%	22.4µM*	20µM*	nt
Nc1n[nH]c(-c2ccc(F)cc2)n1	?	19.3%	-3.6%	44.7µM*	?	-2.8%
O=C(OCCCCN1C(=O)c2ccccc2C1=O)c1n[nH]c2ccccc12	3.7%	7.8%	-20.6%	50.1µM*	?	-8.5%
CCN1CCN(c2ccc([N+](=O)[O-])c(Sc3nc4ccccc4[nH]3)c2)CC1	-26.7%	?	-0.1%	31.6µM*	-33.9%	-11.8%
CO/N=C(\C(=O)N[C@@H]1C(=O)N2C(C(=O)O)=C(CSc3nc(=O)c(O)nn3C)CSC12)c1csc(N)n1 (stereo partly specified)	nt	nt	nt	28.2µM*!	nt	nt
O=C1C(=O)N(CCCn2ccnc2)C(c2cccc(Br)c2)/C1=C(\O)c1ccc2c(c1)OCCO2 (stereo unspecified)	-5.1%	13.3%	5.3%	?	?	nt
Cc1cc(C(=O)COC(=O)C2=COCCO2)c(C)n1-c1cccc(F)c1	?	-16.9%	nt	56.2µM*	-34.4%	3.3%
Cc1ccc(NC(=S)N/N=C2\CC(C)(C)Oc3ccc(O)cc32)cc1	0.1%	0.7%	30.5%	19.6%[59 µM]	-32.0%	-7.7%
OC(COc1ccc2c(c1)OCO2)CN1CCCC1 (stereo unspecified)	-11.2%	17.7%	19.0%	4.5%	-21.4%	2.2%
SMILES	BAZ2B block	HP1b binding inh	Sfp PPTase inh	G9a block	JMJD2A Tudor	L3MBTL1 inh
CC(C)c1ccc(NC(=O)CN2C(=O)COc3ccc(S(=O)(=O)N4CCCCC4)cc32)cc1	-8.0%	48.4%	nt	-7.4%[59 µM]	-12.1%	nt
CC(C)NC(=O)/C(=C/c1ccco1)c1ccccc1	-7.5%	9.7%	-45.7%	nt	-9.1%	1.0%
CC(=O)O[C@@H](C)C#C[Si](C)(C)c1ccccc1	nt	nt	18.7%	nt	nt	nt
CC(C)CCNC(=O)c1ccc2c(c1)NC(=O)C(CS(=O)(=O)Cc1cccc(Br)c1)N2 (stereo unspecified)	2.0%[57.1 µM]	21.7%	nt	12.6µM*	?	nt
Oc1ccc(N2CCN(c3ncnc4sc(-c5ccccc5)cc34)CC2)cc1	39.8µM*	?	20µM*	3.16µM*	15.8µM*	?
CCN(CC)CCCN=C1N[C@@H](c2cccc(C(F)(F)F)c2)C(C(=O)OC)=C(C)N1CC	nt	25.3%	nt	nt	25.1µM*	13.0%
CC(C)CC(=O)NC(=S)Nc1ccc(S(=O)(=O)N2CCCC2)cc1	-14.9%	-10.1%	10.8%	14.1µM*	-19.5%[11.4 µM]	1.7%
CCCn1c(SCc2ccc(Cl)cc2)nc2c1c(=O)[nH]c(=O)n2C	-8.8%	9.2%	8.3%	50.1µM*	-3.4%	0.2%
Cc1c(NC(=O)CSc2nc3ccc(Cl)cc3[nH]2)c(=O)n(-c2ccccc2)n1C	?	18.0%	-7.2%	11.2µM*	-11.7%	nt
COc1ccc(-c2nc3ccccc3n3c(-c4ccccc4)c4c(=O)n(C)c(=O)n(C)c4c23)cc1OC	-5.6%	18.4%	nt	-20.0%[59 µM]	-9.3%	nt
CCC(C)n1c(=O)c2sccc2n2c(CCCC(=O)N3CCN(c4ccccc4)CC3)nnc12 (stereo unspecified)	-19.1%	32.4%	nt	-25.7%[59 µM]	-1.5%	nt
COc1ccc(C(=O)NC(=S)NNC(=O)c2c(-c3ccccc3)noc2C)cc1OC	-10.4%	6.0%	26.6%	31.6µM*	-28.3%	0.4%
CN(C)c1ccc(C2/C(=C(/O)c3ccc(Br)cc3)C(=O)C(=O)N2C)cc1 (stereo unspecified)	-3.4%	7.8%	-2.0%	39.8µM*	?	nt
C=Cc1ccc2c(c1)N(C)C(=C)S2	-26.4%	-6.2%	10µM*	8.91µM*	?	1.9%
CC(C)C[C@H](NC(=O)[C@H](CCCCN)NC(=O)CNC(=O)[C@H](CC(C)C)NC(=O)[C@@H](N)C(C)C)C(=O)N[C@@H](CO)C(=O)N[C@@H](CCC(N)=O)C(=O)N[C@@H](CCC(=O)O)C(=O)N[C@@H](CC(C)C)C(=O)N[C@@H](Cc1cnc[nH]1)C(=O)N[C@@H](CCCCN)C(=O)N[C@@H](CC(C)C)C(=O)N[C@@H](CCC(N)=O)C(=O)N[C@H](C(=O)N[C@@H](Cc1ccc(O)cc1)C(=O)N1CCC[C@H]1C(=O)N[C@@H](CCCNC(=N)N)C(=O)N[C@H](C(=O)N[C@@H](CC(N)=O)C(=O)N[C@H](C(=O)NCC(=O)N[C@@H](CO)C(=O)NCC(=O)N[C@H](C(=O)N1CCC[C@H]1C(N)=O)[C@@H](C)O)[C@@H](C)O)[C@@H](C)O)[C@@H](C)O	nt	nt	0.8%	nt	nt	nt
CC(C)c1cccc(OCCCCN(C)C)c1	?	?	79.4µM*	3.98µM*	?	nt
COC(=O)C1=C(C(=O)OC)[C@@H]2N(Cc3ccccc3)c3ccccc3[C@@]23C[C@@H](C(=O)OC)N(C(=O)NCc2ccccc2)C3=C1	nt	nt	-8.2%	nt	nt	nt
COc1ccc(CCNc2nc3cc(OC)c(OC)cc3c3nc(-c4cccnc4)nn23)cc1OC	4.2%	13.4%	nt	13.1%[59 µM]	-16.7%	nt
Cc1ccc(S(=O)(=O)CC(=O)Nc2sc3c(c2C#N)CCCC3)cc1	-0.8%	18.1%	nt	-2.0%[59 µM]	-15.9%	nt
Cc1nc2cc(C(=O)O)ccc2n1-c1ccccc1	4.8%	42.7%	5.2%	?	-9.2%	8.4%
COc1ccc(C2=NNC(c3cccnc3)=Nc3ccc(OC)cc32)cc1	?	14.7%	?	-36.9%	-24.3%[57.1 µM]	-23.1%
